# This is a sample that favours compounds with a hit; in the whole collection about 2.9% have one here.
# EPAC1 ag val – Validation qHTS for agonist of cAMP-regulated guanine nucleotide exchange factor 3 (EPAC1). Rap guanine nucleotide exchange factor 3 (Homo sapiens), O95398. Potency, µM, inactives show max response, positive = active, most hits filed as activators. EPAC1 Rap1b BODIPY-GDP exchange, fluorescence. AID 1645883, 2021. 16,000 tested, 1% active; also: nearly all actives have a fitted effect of over 70% in size
# EPAC2 ant val – Validation qHTS for antagonist of cAMP-regulated guanine nucleotide exchange factor 4 (EPAC2) | Rap guanine nucleotide exchange factor 4 (Homo sapiens), Q8WZA2 | EPAC2 Rap1B BODIPY-GDP exchange, fluorescence | Potency, µM (top dose mostly 112 µM), for inactives: at the highest dose activity, negative = inhibition, usual class: inhibitors | 16,000 tested, 1.7% active | AID 1645886, 2021;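 also: 100% = activation by cAMP agonist control; nearly all actives have a fitted effect of over 40% in size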
#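 Fluorescent exchange read-out: 100 nM EPAC2 with 250 nM RAP1B–BODIPY-GDP and 50 uM GDP; BODIPY-GDP release lowers fluorescence. Read at 480/540 nm every 5 min for 30 min at room temperature; normalized to 6.5 mM cAMP.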
# Starred values were filed as active, the others as inactive; i = inactive; ? = inconclusive; ! = repeats disagree; [ ] = remark or other dose. Calls follow the shape of the dose curve; as a rule, active = well fitted curve in the direction sought with a large enough effect; inconclusive = small, poorly fitted or top-dose-only effect, or another doubt; inactive = no such curve, though single readings can be large; an effect the other way counts as inactive or inconclusive. Unless noted, % is scaled to controls: 0 for no effect and ±100 for the full control effect; potency is read from the fitted curve at half-maximal effect.
SMILES,EPAC1 ag val,EPAC2 ant val
COc1ccccc1N1CCN(c2nc(CNC(=O)c3sc(C)nc3C)nc3ccccc23)CC1,-5%,-8%
CCCCCCCCCCCCCCCC[N+](C)(C)Cc1ccccc1,-43%,79µM*
CN(C)c1ncc2nc(-c3ccc(F)cc3)c(=O)n(-c3ccccc3)c2n1,100µM*,-11%
COc1ccc(-c2nc3cc(C)ccc3cc2CN(C(=O)c2ccc(C)s2)C2CC2)cc1OC,5%,?
CNc1cc(OC)c(C(=O)N[C@H]2CCN(Cc3ccccc3)[C@H]2C)cc1Cl,-30%,?
COCC(C)NCc1cc2ccc(OC)cc2nc1N1CCN(c2ccc(F)cc2)CC1 (centres undefined),10%,-13%
COc1ccc2ccc(=O)oc2c1CC=C(C)C,-40%,?
O=c1c(-c2cccs2)nc2cnc(Oc3ccccc3)nc2n1Cc1cccs1,11%,-22%
CCCCC(=O)OCC(=O)[C@]1(O)Cc2c(O)c3c(c(O)c2[C@@H](O[C@H]2C[C@H](NC(=O)C(F)(F)F)[C@H](O)[C@H](C)O2)C1)C(=O)c1c(OC)cccc1C3=O,-8%,-4%
CN1CCN(c2ncc3nc(-c4cn(C)c5ccccc45)c(=O)n(CCC#N)c3n2)CC1,112µM*,90%
CCOC(=O)[C@H](CS)NCCN[C@@H](CS)C(=O)OCC,-29%,8%
COc1ccccc1C1CN(CCNC(=O)c2cnsn2)Cc2ccccc2O1 (centres undefined),22%,-21%
C=C[C@](C)(O)CCC1C(=C)CC(OC(C)=O)C2C(C)(C)CCCC12C (some centres undefined),-116%,10µM*
CC(C)C[C@H]1C(=O)N2CCC[C@H]2[C@]2(O)O[C@](NC(=O)[C@@H]3C=C4c5cccc6[nH]c(Br)c(c56)C[C@H]4N(C)C3)(C(C)C)C(=O)N12,112µM*!,-19%
COc1cc(OC)c(/C=C/c2ccc3ccccc3n2)c(OC)c1,?,-8%
Cc1cccc(C)c1N(CCCc1cccnc1)C(=O)C(C)N (centres undefined),13%,-3%
CC1(C)Oc2ccc3ccc(=O)oc3c2CC1=O,-33%,13%
COc1cc([C@@H]2c3cc4c(cc3C(O[C@@H]3O[C@@H]5CO[C@@H](C)O[C@H]5[C@H](O)[C@H]3O)C3COC(=O)[C@@H]32)OCO4)cc(OC)c1OP(=O)(O)O (some centres undefined),-3%,20%
C[C@@H]1NC(=O)[C@@H](N)CNC(=O)[C@H](C2CCNC(N)=N2)NC(=O)/C(=C/NC(N)=O)NC(=O)[C@H](CNC(=O)C[C@@H](N)CCCN)NC1=O (some centres undefined),0%,2%[56.6 µM]
COC(=O)C1=C(C)NC(C)=C([N+](=O)[O-])[C@@H]1c1ccccc1C(F)(F)F,-14%,40µM*
C/C1=C2N=C(/C=C3N=C(/C(C)=C4\[N-][C@@](C)([C@@H]5N=C1[C@](C)(CCC(=O)NCC(C)OP(=O)(O)O[C@H]1[C@@H](O)[C@@H](n6cnc7cc(C)c(C)cc76)O[C@@H]1CO)[C@H]5CC(N)=O)[C@@](C)(CC(N)=O)[C@@H]4CCC(N)=O)[C@@](C)(CC(N)=O)[C@@H]\3CCC(N)=O)C(C)(C)[C@@H]/2CCC(N)=O.CC(=O)O.[Co] (some centres undefined),-44%,79µM*
C[C@H]1C=C2C=C[C@H](C)[C@H](CC[C@@H]3C[C@@H](O)CC(=O)O3)[C@H]2[C@@H](OC(=O)[C@@H](C)CCO)C1,-24%,56µM*
COc1ncc2nc(-c3ccccc3)c(=O)n(Cc3cccs3)c2n1,112µM*,?
NC1=NC2C(N=C(Br)N2[C@@H]2O[C@H]3COP(=O)(O)O[C@@H]3[C@@H]2O)C(=O)N1 (some centres undefined),17%,?
CCCCN(CCC#N)c1ccc(/C=C/c2ccnc3ccccc23)cc1,100µM*,18%
SMILES,EPAC1 ag val,EPAC2 ant val
COC(=O)C1=C(C)NC(C)=C(C(=O)OC(C)(C)CN(C)CCC(c2ccccc2)c2ccccc2)C1c1cccc([N+](=O)[O-])c1 (centres undefined),?,-28%
COCc1ccc(C(=O)N2CCOc3ccc(CN4CCN(c5ccc(F)cc5)CC4)cc3C2)o1,-12%,-8%
O=c1c(-c2cccs2)nc2cnc(N3CCOCC3)nc2n1CCc1ccccc1,100µM*,7%
O=S(c1cc(Cl)cc(Cl)c1O)c1cc(Cl)cc(Cl)c1O,-3%,?
COc1ccc2cc(CCC(C)=O)ccc2c1,-37%,16µM*!
CC(C)CCC[C@@H](C)[C@H]1CC(=O)C2=C3CC[C@H]4C[C@@H](O)CC[C@]4(C)[C@H]3CC[C@@]21C,-32%,5%
CN(C)CC(C)(O)c1ccc2c(c1)CN(Cc1cn(C)c3ccccc13)CCO2 (centres undefined),0%,2%
COC(=O)c1cccc(C(=O)NCc2nc(-c3cccc(NC(=O)c4ccoc4C)c3)oc2C)c1,14%,-3%
O=c1cc(-c2cc(O)c(O)c(O)c2)oc2cc(O)cc(O)c12,-40%,?
O=c1cnc2cnc(Oc3ccccc3)nc2n1Cc1cccs1,10%,13µM*
COc1cccc(-c2cncnc2NCc2ccc(OC)cc2OC)c1,8%,45µM*
Cc1cnc(-n2ncc(C(=O)N(C)CCc3ccccn3)c2-c2cccs2)nc1-c1ccc(F)cc1,-10%,-14%
C=C[C@@](C)(O)CC[C@@H]1[C@@]2(C)CCCC(C)(C)[C@@H]2CC[C@@]1(C)O,-27%,?
Cc1cnc(SCc2ccccn2)nc1C1CCCN(C(=O)c2noc3c2CCCC3)C1 (centres undefined),-11%,?
CC(C)(C)[C@H]1CCC(=O)N([C@H](CN=[N+]=[N-])Cc2ccccc2)CC1,-84%,56µM*
CN(C)c1ccc(/C=C/c2ccnc3c(Cl)cccc23)cc1,112µM*,127%
Cc1onc(-c2ccccc2)c1C(=O)NCCN1Cc2ccccc2OC(c2ccsc2)C1 (centres undefined),-13%,-22%
COc1ccccc1C(=O)N[C@@H]1c2ccccc2C2(CCN(Cc3ccc4c(c3)OCO4)CC2)[C@H]1O,-2%,?
CC1(C)C2CC[C@]3(C)[C@H](C(=O)C=C4[C@@H]5C[C@@](C)(C(=O)O)CC[C@]5(C)CC[C@]43C)[C@@]2(C)CC[C@@H]1O[C@H]1O[C@H](C(=O)O)[C@@H](O)[C@H](O)[C@H]1O[C@@H]1O[C@H](C(=O)O)[C@@H](O)[C@H](O)[C@H]1O (some centres undefined),4%,?
COC(=O)c1cn([C@@H]2C[C@@H](C(=O)N3CCCCCC3)N(Cc3cc4ccccc4s3)C2)nn1,-7%,?
C=C1CC[C@H](O)CC1=C/C=C1\CCC[C@]2(C)[C@@H]([C@H](C)CC[C@@H](O)C(C)(C)O)CC[C@@H]12,-7%,-27%
Cc1cc(C)c2nccc(/C=C/c3ccc(N(C)C)cc3)c2c1,100µM*,45%
C=CC(C1=CC(=O)C(OC)=CC1=O)c1ccc(OC)cc1 (centres undefined),-18%,?

# Source: PubChem BioAssay (National Center for Advancing Translational Sciences (NCATS))
